Records with an inconclusive call do not appear. Entries that show only a call come without a potency. Activity calls are given as the source filed them.

Chain of Estrogen receptor beta (Homo sapiens) (Q92731 whole entry, looked up): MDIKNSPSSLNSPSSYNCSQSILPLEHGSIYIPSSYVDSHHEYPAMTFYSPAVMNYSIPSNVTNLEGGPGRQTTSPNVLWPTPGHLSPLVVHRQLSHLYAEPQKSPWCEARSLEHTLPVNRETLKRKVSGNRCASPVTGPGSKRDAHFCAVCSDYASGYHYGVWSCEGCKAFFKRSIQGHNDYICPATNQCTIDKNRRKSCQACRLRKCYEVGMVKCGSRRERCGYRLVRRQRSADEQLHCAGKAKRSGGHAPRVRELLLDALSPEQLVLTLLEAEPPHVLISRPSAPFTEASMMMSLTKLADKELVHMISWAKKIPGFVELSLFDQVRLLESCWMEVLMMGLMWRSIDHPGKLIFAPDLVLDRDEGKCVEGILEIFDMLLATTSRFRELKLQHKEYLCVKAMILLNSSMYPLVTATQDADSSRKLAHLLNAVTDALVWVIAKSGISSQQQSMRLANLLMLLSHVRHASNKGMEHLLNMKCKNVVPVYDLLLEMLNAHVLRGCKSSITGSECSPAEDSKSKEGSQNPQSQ

The first experiment has as its target Estrogen receptor beta (Homo sapiens) (UniProt Q92731). Nature of the experiment: qHTS assay to identify small molecule agonists of the estrogen receptor beta (ER-beta) signaling pathway (AID 1259377; active = well fitted activation curve with a large enough effect in the signal ratio in the repeat runs, not every such curve was filed as active; the % refers to the signal ratio). To be noted: ER-beta-UAS-bla HEK293T, beta-lactamase FRET ratio, 16 h; series mostly up to 92.4 µM. The procedure, abridged:
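ER-beta-UAS-bla HEK293T cells in medium with 2% charcoal-stripped FBS were exposed to compounds for 16 h at 37C. Beta-lactamase reporter activity was read as fluorescence after 2 h with LiveBLAzer B/G FRET substrate at room temperature.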
For orientation: In qHTS, concentration-response curves come from the screen itself.
For the compound `CCCCN(CCCC)CCC(O)c1cc2c(Cl)cc(Cl)cc2c2cc(C(F)(F)F)ccc12` (stereo not given), the Potency result is “inactive”.
On the same count and under the same terms, to `O[C@@H](c1cc(C(F)(F)F)nc2c(C(F)(F)F)cccc12)[C@H]1CCCCN1` belongs “inactive”; to `CN1CCN(C2Cc3ccccc3Sc3ccc(Cl)cc32)CC1` (stereo not given), “inactive”.
For `Cc1ccc(-n2[nH]c(C)c(N=Nc3cccc(-c4cccc(C(=O)O)c4)c3O)c2=O)cc1C`, the Potency result was “inactive”.
For the compound `CCCCOc1ccc(C(=O)CCN2CCCCC2)cc1`, the Potency entry was “inactive”.
Turning to `Cc1cccc(C)c1NC(=O)CN1CCN(CCCC(c2ccc(F)cc2)c2ccc(F)cc2)CC1`, the Potency entry was “inactive”.
For `Cc1cc(Nc2ccc(O)cc2)ccc1N`, the Potency entry is “inactive”.
On the same count and under the same terms, the same measure for `CC1CCCCN1CCCOC(=O)c1ccc(OC2CCCCC2)cc1` (stereo not given): “inactive”.

The target is the same in another experiment. Nature of the experiment: qHTS assay to identify small molecule antagonists of the estrogen receptor beta (ER-beta) signaling pathway (AID 1259378; active = well fitted inhibition curve with a large enough effect in the signal ratio in the repeat runs, not every such curve was filed as active; the % refers to the signal ratio; note: potency is the fitted concentration of half-maximal effect). Conditions: ER-beta-UAS-bla HEK293T, beta-lactamase FRET ratio, 16 h; series mostly up to 92.4 µM. The procedure, abridged: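 Antagonist mode: compounds added to beta-lactamase reporter HEK293T ER-beta-UAS cells stimulated with E2 (1nM final), 16 hr at 37C. LiveBLAzer B/G FRET substrate, 2 hours room temperature, fluorescence read-out.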
Consider `CO[C@H]1C=CO[C@@]2(C)Oc3c(C)c(O)c4c(O)c(cc(O)c4c3C2=O)NC(=O)/C(C)=C\C=C/[C@H](C)[C@H](O)[C@@H](C)[C@@H](O)[C@@H](C)[C@H](OC(C)=O)[C@@H]1C`, for which the Potency is 43.6 µM (active).
Regarding `CN(C)c1ccc(N=Nc2ccccc2C(=O)O)cc1`, the Potency is 15.4 µM (active).
In the case of `CCCCCCCCCC(=O)N(C)C`, the Potency entry was “inactive”.
In the case of `CCN(CC)CCOc1ccc(C(O)(Cc2ccc(Cl)cc2)c2ccc(C)cc2)cc1` (stereo not given), the Potency is 10.6 µM (active).
The same measure, in the same setting: to `CC(C)(c1cc(Br)c(OCCO)c(Br)c1)c1cc(Br)c(OCCO)c(Br)c1` belongs 4.75 µM (active).
The same measure, in the same setting: to `CCC(C)(C)c1cc(O)c(C(C)(C)CC)cc1O` belongs 48.6 µM (active); to `Cc1ccc(-n2[nH]c(C)c(N=Nc3cccc(-c4cccc(C(=O)O)c4)c3O)c2=O)cc1C`, 8.41 µM (active).

For the origin of these results see PubChem BioAssay (Tox21).
